# Targets with a hit are over-represented here; the source holds about 8,800 in all. About 0.5% of all pairs of compound and target were hits. Values without a mark were called inactive.
# Assays:
# Experiment in all cases: log2 fold change, soluble protein after heating vs DMSO (PISA); higher = thermal stabilisation; K562 lysate, 10 uM; active = over 0.2 and 3.5 SD of the protein, either way, in both replicates (recomputed)
# [1] = compound: CN1CC[C@H](c2c(O)cc(O)c3c(=O)cc(-c4ccccc4Cl)oc23)[C@H](O)C1 [alvocidib]
# How it was run: (§1)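 The values are log-two fold changes in thermal stability compared with solvent controls and come from duplicates. They were obtained by TMTpro 16plex LC-MS/MS, with channel sums equalised, on the supernatant after 21,000xg for 90 min. That supernatant came from crude K562 extract at 1 mg/mL protein treated with 10 μM compound for 30 min, heated for 3 min across 48°C-58°C, pooled and brought to 0.5% NP-40 at 4°C.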
# [2] = compound: CN1CCc2c(c3ccccc3n2Cc2ccc(C(=O)NO)cc2)C1 [Tubastatin A]
# How it was run: as §1
# [3] = compound: CNC(=O)C1=CC=CC=C1NC2=NC(=NC=C2Cl)NC3=C(C=C(C=C3)N4CCOCC4)OC
# How it was run: as §1
# [4] = compound: CNC(=O)c1ccc(Nc2ncc(C(F)(F)F)c(NCc3nccnc3N(C)S(C)(=O)=O)n2)cc1 [defactinib]
# How it was run: as §1
# [5] = compound: CNc1nc(-c2ccc3c(N)n[nH]c3c2)cc(N2C[C@@H](C(=O)NC3CCCCC3)CC[C@H]2C)n1
# How it was run: as §1
# [6] = compound: COC(=O)N[C@@H](C)CNc1nccc(-c2cn(C(C)C)nc2-c2cc(Cl)cc(NS(C)(=O)=O)c2F)n1 [encorafenib]
# How it was run: as §1
# [7] = compound: COC(=O)[C@H](CCSC)NC(=O)C1=C(C=C(C=C1)NC[C@H](CS)N)C2=CC=CC=C2
# How it was run: as §1
# [8] = compound: COc1cc(Nc2ncc3c(n2)-c2ccc(Cl)cc2C(c2c(F)cccc2OC)=NC3)ccc1C(=O)O [alisertib]
# How it was run: as §1
# [9] = compound: COc1cc2nc(-c3cc(F)ccc3O)nc(N[C@@H]3CNC[C@H]3C(C)(C)O)c2cc1OC
# How it was run: as §1
# [10] = compound: COc1cc2ncnc(Nc3ccc(F)c(Cl)c3)c2cc1OCCCN1CCOCC1 [gefitinib]
# How it was run: as §1
# Chain of UniProt P04080 (P04080 whole entry, looked up): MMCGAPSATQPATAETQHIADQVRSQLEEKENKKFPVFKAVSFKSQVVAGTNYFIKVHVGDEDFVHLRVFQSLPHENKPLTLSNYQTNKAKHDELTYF
# Chain of UniProt Q9Y2V7 (Q9Y2V7 whole entry, looked up): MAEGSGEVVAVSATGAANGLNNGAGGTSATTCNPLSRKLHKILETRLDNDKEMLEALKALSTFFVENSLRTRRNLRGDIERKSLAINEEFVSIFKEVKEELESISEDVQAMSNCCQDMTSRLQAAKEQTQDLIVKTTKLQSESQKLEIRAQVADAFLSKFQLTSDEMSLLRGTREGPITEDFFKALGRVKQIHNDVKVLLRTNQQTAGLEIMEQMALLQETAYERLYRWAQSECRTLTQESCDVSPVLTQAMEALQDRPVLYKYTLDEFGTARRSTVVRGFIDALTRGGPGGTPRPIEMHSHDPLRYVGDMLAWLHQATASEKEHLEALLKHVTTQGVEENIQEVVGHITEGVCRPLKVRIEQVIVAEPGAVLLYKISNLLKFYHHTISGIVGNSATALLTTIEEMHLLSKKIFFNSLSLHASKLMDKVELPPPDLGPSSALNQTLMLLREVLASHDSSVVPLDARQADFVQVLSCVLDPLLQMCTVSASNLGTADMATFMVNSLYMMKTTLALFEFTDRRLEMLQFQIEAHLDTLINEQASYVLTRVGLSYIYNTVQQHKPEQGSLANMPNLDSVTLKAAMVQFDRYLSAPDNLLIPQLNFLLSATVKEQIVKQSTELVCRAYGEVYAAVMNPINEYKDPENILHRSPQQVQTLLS
# Chain of UniProt Q9H078 (Q9H078 whole entry, looked up): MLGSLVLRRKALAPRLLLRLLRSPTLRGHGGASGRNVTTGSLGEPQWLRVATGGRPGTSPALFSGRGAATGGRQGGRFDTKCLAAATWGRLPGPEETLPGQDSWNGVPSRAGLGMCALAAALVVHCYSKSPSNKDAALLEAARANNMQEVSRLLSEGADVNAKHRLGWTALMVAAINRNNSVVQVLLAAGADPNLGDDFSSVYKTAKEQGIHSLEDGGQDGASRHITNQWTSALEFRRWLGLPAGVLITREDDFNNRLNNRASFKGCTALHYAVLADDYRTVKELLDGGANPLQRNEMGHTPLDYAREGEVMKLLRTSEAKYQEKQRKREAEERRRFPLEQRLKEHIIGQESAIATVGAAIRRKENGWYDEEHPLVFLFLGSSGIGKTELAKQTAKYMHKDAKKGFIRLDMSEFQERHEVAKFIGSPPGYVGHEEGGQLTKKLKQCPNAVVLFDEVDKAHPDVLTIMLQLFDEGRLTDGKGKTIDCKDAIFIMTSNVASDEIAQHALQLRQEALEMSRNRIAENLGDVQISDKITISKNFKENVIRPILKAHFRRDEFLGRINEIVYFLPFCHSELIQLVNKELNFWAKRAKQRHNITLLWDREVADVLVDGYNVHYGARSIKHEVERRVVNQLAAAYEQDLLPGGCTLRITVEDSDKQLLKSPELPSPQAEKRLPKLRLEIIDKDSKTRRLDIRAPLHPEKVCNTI
# Chain of UniProt Q99766 (Q99766 whole entry, looked up): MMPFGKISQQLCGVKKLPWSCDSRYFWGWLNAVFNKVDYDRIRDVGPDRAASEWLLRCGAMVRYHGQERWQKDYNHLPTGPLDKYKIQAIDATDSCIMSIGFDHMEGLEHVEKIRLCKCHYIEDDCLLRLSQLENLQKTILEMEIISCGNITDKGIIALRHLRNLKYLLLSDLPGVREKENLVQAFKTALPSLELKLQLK
# Chain of UniProt P49674 (P49674 whole entry, looked up): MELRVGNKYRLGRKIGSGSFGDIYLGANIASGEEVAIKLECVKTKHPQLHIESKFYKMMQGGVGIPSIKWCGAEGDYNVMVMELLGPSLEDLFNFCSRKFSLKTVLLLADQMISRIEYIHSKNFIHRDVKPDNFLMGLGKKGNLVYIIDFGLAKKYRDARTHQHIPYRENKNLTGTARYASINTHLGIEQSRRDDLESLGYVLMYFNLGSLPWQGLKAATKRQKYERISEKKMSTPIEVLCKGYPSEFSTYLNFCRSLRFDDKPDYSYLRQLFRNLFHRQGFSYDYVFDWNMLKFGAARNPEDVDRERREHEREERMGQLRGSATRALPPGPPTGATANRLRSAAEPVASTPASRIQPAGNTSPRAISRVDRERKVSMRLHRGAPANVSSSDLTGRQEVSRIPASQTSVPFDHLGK
# Chain of UniProt P14868 (P14868 whole entry, looked up): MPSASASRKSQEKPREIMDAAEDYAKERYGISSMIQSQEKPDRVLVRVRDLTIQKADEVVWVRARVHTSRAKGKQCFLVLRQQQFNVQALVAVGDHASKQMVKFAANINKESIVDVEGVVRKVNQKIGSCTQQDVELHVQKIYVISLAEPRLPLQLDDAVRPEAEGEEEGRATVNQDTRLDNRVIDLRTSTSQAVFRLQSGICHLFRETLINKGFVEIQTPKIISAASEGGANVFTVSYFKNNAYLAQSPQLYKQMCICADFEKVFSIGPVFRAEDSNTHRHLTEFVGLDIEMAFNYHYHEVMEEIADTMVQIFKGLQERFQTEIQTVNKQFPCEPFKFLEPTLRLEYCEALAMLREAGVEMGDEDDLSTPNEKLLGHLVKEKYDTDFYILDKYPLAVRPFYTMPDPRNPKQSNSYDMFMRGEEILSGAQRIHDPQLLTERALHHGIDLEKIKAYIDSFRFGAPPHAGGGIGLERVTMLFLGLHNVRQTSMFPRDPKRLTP
# Chain of UniProt Q9BQ75 (Q9BQ75 whole entry, looked up): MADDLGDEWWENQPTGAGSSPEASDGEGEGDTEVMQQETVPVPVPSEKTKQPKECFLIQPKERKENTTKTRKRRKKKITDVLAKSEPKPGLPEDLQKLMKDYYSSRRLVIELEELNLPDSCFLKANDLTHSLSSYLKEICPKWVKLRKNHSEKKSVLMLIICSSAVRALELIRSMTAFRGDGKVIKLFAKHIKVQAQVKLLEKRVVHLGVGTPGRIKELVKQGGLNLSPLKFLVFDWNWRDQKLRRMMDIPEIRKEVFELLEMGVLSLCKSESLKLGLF
# Chain of UniProt P19784 (P19784 whole entry, looked up): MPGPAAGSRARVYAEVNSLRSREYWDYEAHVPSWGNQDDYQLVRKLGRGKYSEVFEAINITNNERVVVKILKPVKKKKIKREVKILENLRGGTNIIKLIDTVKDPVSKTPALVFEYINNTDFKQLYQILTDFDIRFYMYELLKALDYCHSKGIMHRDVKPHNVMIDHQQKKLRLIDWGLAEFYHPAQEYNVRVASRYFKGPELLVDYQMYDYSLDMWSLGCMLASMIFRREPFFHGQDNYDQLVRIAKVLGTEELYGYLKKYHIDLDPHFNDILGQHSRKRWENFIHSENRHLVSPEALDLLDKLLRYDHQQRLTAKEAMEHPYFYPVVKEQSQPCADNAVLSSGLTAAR
# Chain of UniProt P17812 (P17812 whole entry, looked up): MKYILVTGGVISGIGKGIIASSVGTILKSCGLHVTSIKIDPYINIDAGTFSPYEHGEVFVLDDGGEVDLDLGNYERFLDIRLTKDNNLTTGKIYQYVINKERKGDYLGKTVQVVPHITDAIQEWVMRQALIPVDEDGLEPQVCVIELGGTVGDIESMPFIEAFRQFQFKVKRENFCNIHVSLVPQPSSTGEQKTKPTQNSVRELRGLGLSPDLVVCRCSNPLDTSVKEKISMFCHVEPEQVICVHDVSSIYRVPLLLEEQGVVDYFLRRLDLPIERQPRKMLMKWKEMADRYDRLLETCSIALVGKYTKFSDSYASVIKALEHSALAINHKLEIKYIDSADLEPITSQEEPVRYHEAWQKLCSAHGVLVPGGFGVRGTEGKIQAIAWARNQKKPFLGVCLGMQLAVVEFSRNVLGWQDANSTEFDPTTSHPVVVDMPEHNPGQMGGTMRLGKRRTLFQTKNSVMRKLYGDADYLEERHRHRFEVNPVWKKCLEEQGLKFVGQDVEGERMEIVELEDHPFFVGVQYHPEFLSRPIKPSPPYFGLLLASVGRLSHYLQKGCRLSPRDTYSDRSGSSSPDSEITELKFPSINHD
# Chain of UniProt Q5EBM0 (Q5EBM0 whole entry, looked up): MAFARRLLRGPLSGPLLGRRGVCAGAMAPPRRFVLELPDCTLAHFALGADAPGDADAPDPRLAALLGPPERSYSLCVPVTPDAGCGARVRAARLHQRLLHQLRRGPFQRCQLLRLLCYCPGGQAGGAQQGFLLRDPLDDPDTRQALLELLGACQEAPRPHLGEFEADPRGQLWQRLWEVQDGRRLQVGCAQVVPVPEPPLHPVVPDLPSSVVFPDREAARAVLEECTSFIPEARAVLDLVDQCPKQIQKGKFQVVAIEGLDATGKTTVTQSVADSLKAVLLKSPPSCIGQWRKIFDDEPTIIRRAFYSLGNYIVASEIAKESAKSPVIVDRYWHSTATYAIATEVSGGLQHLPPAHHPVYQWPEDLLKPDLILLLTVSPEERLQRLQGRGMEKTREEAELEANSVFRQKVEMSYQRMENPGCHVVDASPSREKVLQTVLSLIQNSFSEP
# Chain of UniProt O75911 (O75911 whole entry, looked up): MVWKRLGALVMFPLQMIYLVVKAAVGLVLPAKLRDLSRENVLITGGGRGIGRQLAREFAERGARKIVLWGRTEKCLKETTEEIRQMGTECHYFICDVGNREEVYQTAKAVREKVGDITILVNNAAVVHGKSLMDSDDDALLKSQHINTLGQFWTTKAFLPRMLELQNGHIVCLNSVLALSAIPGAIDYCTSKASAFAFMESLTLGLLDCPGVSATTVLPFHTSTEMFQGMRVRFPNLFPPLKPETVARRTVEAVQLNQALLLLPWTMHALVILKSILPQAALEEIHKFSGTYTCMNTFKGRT
# Chain of UniProt O60762 (O60762 whole entry, looked up): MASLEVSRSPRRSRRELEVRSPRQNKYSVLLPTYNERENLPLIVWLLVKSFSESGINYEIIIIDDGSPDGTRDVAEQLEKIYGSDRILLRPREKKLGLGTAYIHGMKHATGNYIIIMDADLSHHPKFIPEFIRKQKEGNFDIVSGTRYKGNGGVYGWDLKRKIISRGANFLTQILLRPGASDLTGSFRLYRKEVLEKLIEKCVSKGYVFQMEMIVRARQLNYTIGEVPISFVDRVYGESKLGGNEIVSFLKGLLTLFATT
Target,log2 fold change [1],log2 fold change [2],log2 fold change [3],log2 fold change [4],log2 fold change [5],log2 fold change [6],log2 fold change [7],log2 fold change [8],log2 fold change [9],log2 fold change [10]
DARS (UniProt P14868),0.012,-0.119,-0.012,0.012,-0.061,0.028,0.049,0.038,0.003,-0.014
"CLUH, A0A494C0R8",0.076,-0.08,-0.015,-0.184,-0.049,-0.089,0.054,-0.05,0.005,0.138
DIAPH3 (UniProt Q9NSV4),0.041,-0.195,0.004,-0.024,-0.027,0.118,0.085,0.056,-0.015,0.06
CMPK2 (UniProt Q5EBM0),-0.046,0.005,0.018,0.027,-0.006,0.01,0.028,-0.026,0.018,-0.022
CLPB isoform 2 (UniProt Q9H078),0.065,-0.075,0.031,0.086,-0.049,0.025,-0.053,0.001,-0.036,0.034
COG6 (UniProt Q9Y2V7),0.026,-0.062,0.059,-0.028,0.059,-0.026,0.034,0.016,-0.017,0.006
CSDE1 isoform 4 (UniProt O75534),0,-0.104,0.01,0,-0.014,-0.008,0.209 (active),0.004,-0.021,-0.014
CSNK2A2 (UniProt P19784),0.101,-0.059,0.321,0.172,-0.022,-0.047,0.012,0.078,0.135,0.004
DHRS3 (UniProt O75911),-0.013,0.105,0.043,-0.006,0.085,-0.044,0.151,-0.006,-0.011,0.071
DPM1 (UniProt O60762),0.084,0.055,-0.005,0.037,0.041,0.01,0.083,0.047,0.013,-0.041
CTPS1 (UniProt P17812),0.006,-0.101,-0.021,0,-0.048,0.016,0.038,-0.019,-0.001,-0.015
CMSS1 (UniProt Q9BQ75),0.013,-0.036,-0.02,-0.009,-0.032,0.015,0.024,0.02,0.004,0.025
CSTB (UniProt P04080),-0.051,0.089,-0.023,0.069,0.011,0.025,-0.011,0.023,-0.042,-0.143
DMAC2L (UniProt Q99766),0.029,0,-0.056,0.022,0.018,0.016,-1.03 (active),0.074,0.031,0.061
CSNK1E (UniProt P49674),0.021,-0.159,0.129,-0.017,0.093,-0.032,0.028,-0.034,0.048,0.012

# From the supplement of paper PMC10849652
